Results on four compounds are retold here after PubChem BioAssay.

The inhibition is the change of the read-out against control, counted positive when it falls.

The nature of experiment [1]: rapamycin-like changes in RPL19A-GFP expression – cell-based, S. cerevisiae, multiplex flow cytometry, primary screen (AID 1862; in the data active means percent of DMSO control GFP below about 86%;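 further: lower values mimic rapamycin by blocking the RPL19A rise seen in DMSO cells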). The note with it: S. cerevisiae RPL19A-GFP strain, flow cytometry fluorescence, 3 h; at 10 µM; stronger effect = lower value. In general terms: In flow cytometry, cells or beads pass a laser one at a time.
Experiment [2] is described as follows: TOR pathway GLN3 branch reporter MEP2-GFP changes – S. cerevisiae, multiplex flow cytometry, primary screen (AID 1867;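 active means GFP response, as percent of the DMSO control, above the screen-wide mean plus 3 SD, about 139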;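 further: median GFP channel fluorescence of barcode-gated MEP2-GFP cells measured by flow cytometry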). The note with it: S. cerevisiae MEP2-GFP strain, 3 h, at 10 µM, stronger effect = higher value, 100% means same as DMSO wells.
A short description of experiment [3]: TOR pathway RTG branch CIT2 reporter changes – S. cerevisiae, GFP fusion, multiplex flow cytometry, primary screen (AID 1870;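 active means percent response above a set limit, the screen-wide mean plus 3 SD, cut at about 130% in these data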;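 further: barcoded CIT2-GFP strain pooled with four other GFP strains with rapamycin as positive control; median GFP fluorescence per well over plate mean of DMSO wells so 100% = DMSO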). The conditions noted are these: S. cerevisiae CIT2-GFP expression, 3 h, at 10 µM, stronger effect = higher value.
Experiment [4] is described as follows: TOR pathway LAP4-GFP level changes – S. cerevisiae, multiplex flow cytometry, primary screen (AID 1873;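 active means GFP signal, as percent of the solvent control, above the screen mean plus 3 SD, about 149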). The note with it: S. cerevisiae LAP4-GFP expression, 3 h, at 10 µM, stronger effect = higher value.
The nature of experiment [5]: yeast AGP1-GFP level changes, GLN3 branch – cell-based, multiplex flow cytometry, S. cerevisiae, primary screen (AID 1887;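 active means GFP signal above the screen-wide mean plus 3 SD, that is over about 124.5% of the solvent control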;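 further: AGP1-GFP fusion strain of S. cerevisiae within a five-strain barcoded multiplex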). The note with it: 3 h, at 10 µM, stronger effect = higher value.
A short description of experiment [6]: reduced mouse 2C T cell binding to pMHC/ICAM-1 vesicles – MLPCN validation set, flow cytometry, LFA-1/ICAM-1 modulator project, pilot screen (AID 2523;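 active means response below a set limit, under 55% cells CD8-positive and vesicle-bound, and CD8 cells' 90th-percentile brightness under 279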;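 on vesicle binding response: mean PE anti-B7-1 fluorescence of CD8+ cells relative to row control; 100% = QL9-loaded vesicles with DMSO vehicle in the same plate row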). The conditions noted are these: 2C mouse CD8+ T cells, at 7 µM, stronger effect = lower value; double positive events: measured here: CD8+/vesicle+ event percentage.
For experiment [7], the target named is Integrin beta-1 (Homo sapiens) + Integrin alpha-4 (Homo sapiens) (UniProt P13612+P05556). The experiment in a line: alpha4beta1 integrin LIBS antibody binding reduction – U937 cells, HUTS-21 mAb, flow cytometry, validation set, VLA-4 allosteric modulator project, pilot screen (AID 2674;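 active means inhibition above 50%, about 3 SD of the validation set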;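 further: antibody binding induced by the VLA-4 ligand LDV present at three times its Kd; 0% = LDV ligand with antibody and no compound and 100% = antibody without LDV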). The conditions noted are these: HUTS-21 LIBS mAb binding, at 6.7 µM, stronger effect = higher value, binding induced by LDV ligand.
Integrin beta-1 (Homo sapiens) + Integrin alpha-4 (Homo sapiens), sequence (P05556 whole entry, looked up): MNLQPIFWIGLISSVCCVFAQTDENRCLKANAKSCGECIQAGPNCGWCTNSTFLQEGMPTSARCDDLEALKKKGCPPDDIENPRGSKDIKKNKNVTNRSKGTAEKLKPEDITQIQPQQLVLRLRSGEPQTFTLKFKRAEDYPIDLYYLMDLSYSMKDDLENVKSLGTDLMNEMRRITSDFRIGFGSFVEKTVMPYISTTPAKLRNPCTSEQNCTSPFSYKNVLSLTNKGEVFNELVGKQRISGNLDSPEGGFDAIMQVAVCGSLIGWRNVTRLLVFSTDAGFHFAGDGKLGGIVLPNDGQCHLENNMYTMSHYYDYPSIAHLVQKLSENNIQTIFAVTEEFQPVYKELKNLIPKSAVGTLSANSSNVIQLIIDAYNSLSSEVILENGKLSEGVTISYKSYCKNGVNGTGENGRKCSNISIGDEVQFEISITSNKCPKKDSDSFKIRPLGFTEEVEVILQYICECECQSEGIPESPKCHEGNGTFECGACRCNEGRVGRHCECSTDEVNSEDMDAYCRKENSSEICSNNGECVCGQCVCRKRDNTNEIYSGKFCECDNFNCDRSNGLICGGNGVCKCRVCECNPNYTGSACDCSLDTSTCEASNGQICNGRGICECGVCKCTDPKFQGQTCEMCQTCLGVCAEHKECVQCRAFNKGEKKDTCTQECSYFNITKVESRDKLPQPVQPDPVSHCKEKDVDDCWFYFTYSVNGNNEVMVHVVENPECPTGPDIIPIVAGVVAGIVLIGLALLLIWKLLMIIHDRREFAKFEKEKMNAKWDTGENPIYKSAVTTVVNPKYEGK
Integrin beta-1 (Homo sapiens) + Integrin alpha-4 (Homo sapiens), sequence (P13612 whole entry, looked up): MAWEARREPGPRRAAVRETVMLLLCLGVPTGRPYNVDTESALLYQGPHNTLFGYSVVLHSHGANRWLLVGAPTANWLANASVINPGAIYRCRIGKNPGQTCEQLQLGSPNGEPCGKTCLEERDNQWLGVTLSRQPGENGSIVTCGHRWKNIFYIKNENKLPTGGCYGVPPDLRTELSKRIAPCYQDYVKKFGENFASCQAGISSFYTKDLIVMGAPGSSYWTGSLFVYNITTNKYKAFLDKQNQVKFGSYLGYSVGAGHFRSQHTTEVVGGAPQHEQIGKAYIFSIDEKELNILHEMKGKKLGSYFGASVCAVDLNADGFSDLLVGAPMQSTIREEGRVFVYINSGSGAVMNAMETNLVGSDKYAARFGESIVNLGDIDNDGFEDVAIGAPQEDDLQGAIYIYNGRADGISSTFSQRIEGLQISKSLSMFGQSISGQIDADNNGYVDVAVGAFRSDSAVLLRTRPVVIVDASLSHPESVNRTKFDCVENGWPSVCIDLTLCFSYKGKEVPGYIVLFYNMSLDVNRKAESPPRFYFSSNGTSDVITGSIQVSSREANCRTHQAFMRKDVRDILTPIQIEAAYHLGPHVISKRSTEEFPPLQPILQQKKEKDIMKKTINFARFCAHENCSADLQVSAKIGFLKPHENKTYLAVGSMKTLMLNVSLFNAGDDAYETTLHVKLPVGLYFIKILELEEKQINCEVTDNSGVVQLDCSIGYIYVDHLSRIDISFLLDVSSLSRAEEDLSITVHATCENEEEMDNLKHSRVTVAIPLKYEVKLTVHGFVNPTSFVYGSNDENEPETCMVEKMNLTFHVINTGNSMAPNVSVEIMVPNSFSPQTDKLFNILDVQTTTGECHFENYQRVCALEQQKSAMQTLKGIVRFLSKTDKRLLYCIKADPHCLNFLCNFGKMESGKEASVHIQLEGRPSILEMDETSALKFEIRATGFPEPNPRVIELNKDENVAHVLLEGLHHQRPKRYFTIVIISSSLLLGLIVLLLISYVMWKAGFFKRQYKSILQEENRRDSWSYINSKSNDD

Experiment [8] in a line: calorie-restriction mimetic ROS inhibitors, yeast – validation compound set, pilot screen (AID 2706;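 active means superoxide response below 65% of plate, a cut near 3 SD across the whole screen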;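 further: yeast exposed to compound for one week at 30 degrees C before staining; 100% = mean of all compound wells on the same plate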). The note with it: S. cerevisiae aging, superoxide DHE fluorescence; at 10 µM; stronger effect = lower value.
For experiment [9], the target named is Beta-adrenergic receptor kinase 1 (Homo sapiens) (UniProt P25098). The experiment in a line: GRK2 binders displacing RNA aptamer, biochemical, validation, human GRK2, bead flow cytometry (AID 488806;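 active means aptamer binding inhibition above 30%, about 3 SD of noise from non-fluorescent compounds; inactive means inhibition at or below 30%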). The conditions noted are these: bead-bound GRK2, FAM-aptamer displacement, at 10 µM, stronger effect = higher value.
Beta-adrenergic receptor kinase 1 (Homo sapiens), sequence (P25098 whole entry, looked up): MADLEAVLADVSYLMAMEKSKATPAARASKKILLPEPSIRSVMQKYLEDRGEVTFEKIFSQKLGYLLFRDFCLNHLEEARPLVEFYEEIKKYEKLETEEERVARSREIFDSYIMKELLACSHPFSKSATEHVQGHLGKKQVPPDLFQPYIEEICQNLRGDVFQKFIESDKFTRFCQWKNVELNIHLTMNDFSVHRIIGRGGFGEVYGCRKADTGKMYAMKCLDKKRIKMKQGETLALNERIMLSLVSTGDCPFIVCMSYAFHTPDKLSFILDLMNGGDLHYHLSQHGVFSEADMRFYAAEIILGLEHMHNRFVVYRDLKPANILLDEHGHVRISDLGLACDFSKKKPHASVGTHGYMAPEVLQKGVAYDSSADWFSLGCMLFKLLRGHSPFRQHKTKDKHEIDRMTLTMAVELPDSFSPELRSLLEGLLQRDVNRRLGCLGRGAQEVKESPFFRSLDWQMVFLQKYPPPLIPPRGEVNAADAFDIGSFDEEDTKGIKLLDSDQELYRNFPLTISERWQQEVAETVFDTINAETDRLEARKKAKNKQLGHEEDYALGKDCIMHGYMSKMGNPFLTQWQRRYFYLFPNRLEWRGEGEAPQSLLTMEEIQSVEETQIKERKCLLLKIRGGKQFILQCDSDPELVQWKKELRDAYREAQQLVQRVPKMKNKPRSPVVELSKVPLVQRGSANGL
Experiment [10] addresses Beta-2 adrenergic receptor (Homo sapiens) (UniProt P07550). The experiment in a line: agonist-induced loss of surface beta2AR – cell-based, FAP fluorogen, flow cytometry, validation set, pilot screen (AID 504459;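 active means percent response above 42, roughly 3 SD of non-fluorescent test compounds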;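 further: agonist-driven loss of surface beta2AR via internalization measured by FAP dye flow cytometry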). The note with it: Am2.2-beta2AR cells, at 10 µM, stronger effect = higher value.
The target of experiment [11] is AP-2 complex subunit beta (Homo sapiens) (UniProt P63010). The experiment in a line: beta-arrestin/AP2 interaction blockers – biochemical, validation set, GST-AP2 beads, flow cytometry, pilot screen (AID 504541;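 active means inhibition above 54%, about 3 SD of non-fluorescent compounds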;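 further: AP2 carries R879A mutation and is captured from E. coli lysate; bead-bound FITC arrestin peptide fluorescence measuring arrestin peptide binding to AP2; 0% = DMSO wells and 100% = excess unlabeled arrestin peptide control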). The note with it: FITC arrestin peptide, at 10 µM, stronger effect = higher value, AP2 beta2 appendage fragment, R879A mutant.
AP-2 complex subunit beta (Homo sapiens), sequence (P63010 whole entry, looked up, the tested form may be a part, one chain of several): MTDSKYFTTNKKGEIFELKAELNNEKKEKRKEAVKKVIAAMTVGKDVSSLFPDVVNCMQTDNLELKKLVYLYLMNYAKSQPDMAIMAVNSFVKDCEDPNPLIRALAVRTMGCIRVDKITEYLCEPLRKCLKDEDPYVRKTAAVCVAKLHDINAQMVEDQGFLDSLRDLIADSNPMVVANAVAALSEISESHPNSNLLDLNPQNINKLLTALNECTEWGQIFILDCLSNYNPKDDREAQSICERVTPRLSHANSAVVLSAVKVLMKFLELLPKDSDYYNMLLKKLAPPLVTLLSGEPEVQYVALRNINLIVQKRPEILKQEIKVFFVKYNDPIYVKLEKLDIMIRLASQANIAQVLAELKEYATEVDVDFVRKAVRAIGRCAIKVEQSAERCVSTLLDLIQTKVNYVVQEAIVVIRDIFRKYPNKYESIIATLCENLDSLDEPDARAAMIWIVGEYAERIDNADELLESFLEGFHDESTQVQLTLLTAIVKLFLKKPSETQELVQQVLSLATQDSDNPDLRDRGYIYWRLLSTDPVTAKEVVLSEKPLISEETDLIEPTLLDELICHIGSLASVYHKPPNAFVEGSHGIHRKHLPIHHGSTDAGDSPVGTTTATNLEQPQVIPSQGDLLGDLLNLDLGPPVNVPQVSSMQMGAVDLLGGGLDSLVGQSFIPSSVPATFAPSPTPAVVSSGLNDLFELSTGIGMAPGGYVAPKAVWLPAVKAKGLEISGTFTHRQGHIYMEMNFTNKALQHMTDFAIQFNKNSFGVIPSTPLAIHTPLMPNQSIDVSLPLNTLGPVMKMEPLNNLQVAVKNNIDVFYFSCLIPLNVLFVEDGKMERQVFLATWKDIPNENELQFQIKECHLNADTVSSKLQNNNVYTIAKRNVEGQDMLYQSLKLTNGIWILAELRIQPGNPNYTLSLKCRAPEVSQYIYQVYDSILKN
Experiment [12] can be described thus: cytosolic pH regulators acting via V-ATPase – S. cerevisiae, pHLuorin, HTS validation (AID 504600; in the data active means response above about 15%;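 further: plate controls were DMSO for no effect and reference compound for full effect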). The note with it: V-ATPase proton transport, at 10 µM, stronger effect = higher value.
Experiment [13] deals with anti-desmoglein-3 scFv antibody binding to human DSG3. The experiment in a line: blockers of pathogenic pemphigus antibody–desmoglein-3 binding – biochemical, validation compound set, bead-based, flow cytometry, pilot screen (AID 588368;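 active means binding below the plate cutoff, the plate median minus 3 SD, with a reading above zero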;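 further: signal is the median channel fluorescence of bead-bound GFP antibody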). The conditions noted are these: Protein G beads, DSG3-Fc, scFv-GFP binding, at 10 µM, stronger effect = lower value.
A short description of experiment [14]: Nile Red efflux blockade in pump-expressing yeast – validation compound set, multiplex, phenotypic, pilot screen (AID 588506;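 active means efflux inhibition above 0.42, the validation set average plus 4 SD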;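 further: Nile Red retained in cells so higher fluorescence means more efflux inhibition; 0 = negative control wells and 1 = enniatin B 25 µM full block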). The conditions noted are these: S. cerevisiae pump-expressing triplex, Nile Red efflux flow cytometry; at 10 µM; stronger effect = higher value; the pumps come from Candida albicans.
Experiment [15] has as its target ATP-binding cassette sub-family B member 6 (Homo sapiens) (UniProt Q9NP58). The experiment in a line: blockers of ABCB6-driven porphyrin uptake – K562-ABCB6 cells, flow cytometry, validation set, pilot screen (AID 588550;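 active means inhibition above the screen-wide mean plus 3 SD, about 51%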;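 further: 0% = DMSO wells and 100% = benzethonium chloride 70 µM positive control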). The note with it: K562-ABCB6 porphyrin accumulation, 1 h, at 10 µM, stronger effect = higher value.
Experiment [16] in a line: AML differentiation inducers, ER-HoxA9 marrow cells – cell-based, GFP/MAC1 double positive, flow cytometry, validation set, primary screen (AID 588685).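 Further: compound exposure lasts four days before antibody staining and flow analysis; 0% = DMSO wells and 100% = 5 µM fulvestrant positive control.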 The conditions noted are these: stronger effect = higher value, normalized: vehicle 0, fulvestrant 100.

Structures are written as SMILES. Inconclusive results are not listed. Activity calls are given as the source filed them.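 How the source made its calls, unless noted: active means differentiation response of at least 50%, scaled between solvent and reference control, from cells with both markers; inactive means the rest.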

ATP-binding cassette sub-family B member 6 (Homo sapiens), sequence (Q9NP58 whole entry, looked up): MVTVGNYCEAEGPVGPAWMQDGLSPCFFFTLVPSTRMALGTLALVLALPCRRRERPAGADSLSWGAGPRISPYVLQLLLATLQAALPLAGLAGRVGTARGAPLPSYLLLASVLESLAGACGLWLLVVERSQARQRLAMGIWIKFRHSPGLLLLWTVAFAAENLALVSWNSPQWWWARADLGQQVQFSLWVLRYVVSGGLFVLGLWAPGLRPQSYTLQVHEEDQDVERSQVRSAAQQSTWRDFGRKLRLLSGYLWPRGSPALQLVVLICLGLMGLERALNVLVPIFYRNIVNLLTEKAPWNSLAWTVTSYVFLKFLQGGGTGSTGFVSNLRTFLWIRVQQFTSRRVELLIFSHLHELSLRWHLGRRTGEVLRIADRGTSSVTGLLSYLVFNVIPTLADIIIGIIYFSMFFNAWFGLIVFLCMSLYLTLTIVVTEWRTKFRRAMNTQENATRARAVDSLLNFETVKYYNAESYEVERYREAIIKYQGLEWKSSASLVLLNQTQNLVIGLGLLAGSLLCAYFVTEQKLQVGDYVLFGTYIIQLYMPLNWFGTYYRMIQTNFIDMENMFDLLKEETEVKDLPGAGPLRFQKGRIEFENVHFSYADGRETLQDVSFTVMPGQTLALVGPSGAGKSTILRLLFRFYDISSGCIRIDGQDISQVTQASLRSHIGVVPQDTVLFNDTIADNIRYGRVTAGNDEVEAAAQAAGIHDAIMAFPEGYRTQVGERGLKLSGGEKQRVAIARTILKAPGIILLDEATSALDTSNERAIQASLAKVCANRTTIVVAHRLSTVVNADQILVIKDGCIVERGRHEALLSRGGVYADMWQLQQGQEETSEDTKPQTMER
Beta-2 adrenergic receptor (Homo sapiens), sequence (P07550 whole entry, looked up): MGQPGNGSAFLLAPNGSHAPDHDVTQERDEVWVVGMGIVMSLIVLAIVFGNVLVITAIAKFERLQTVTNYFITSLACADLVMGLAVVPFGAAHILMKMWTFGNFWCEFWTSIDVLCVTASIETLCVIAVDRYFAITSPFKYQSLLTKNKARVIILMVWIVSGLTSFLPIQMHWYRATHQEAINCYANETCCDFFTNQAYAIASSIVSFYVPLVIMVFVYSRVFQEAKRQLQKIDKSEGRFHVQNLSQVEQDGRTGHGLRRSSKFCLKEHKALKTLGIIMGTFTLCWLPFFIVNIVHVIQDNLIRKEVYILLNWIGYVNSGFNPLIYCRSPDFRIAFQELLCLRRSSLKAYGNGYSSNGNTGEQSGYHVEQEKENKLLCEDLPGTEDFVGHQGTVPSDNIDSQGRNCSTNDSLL

In the case of `COc1cccc(CC(=O)NCC2COc3ccccc3O2)c1OC` (stereo not drawn), the percent of DMSO control GFP in experiment [1] is 103% (inactive). The GFP response vs DMSO in experiment [2] is 105% (inactive); in [4] it was 102% (inactive). Besides, in [3], the percent response of DMSO control was 101% (inactive). In experiment [5], the GFP response, % of DMSO was 106% (inactive). Also, the double positive events in experiment [6] came to 60.9%. Also, in experiment [6], the vesicle binding response was 230% (inactive). The inhibition in experiment [7] was 6.95% (inactive); in experiment [11] it was -3.19% (inactive); in [15] it was 63% (active). Further, the superoxide response (% of plate) in [8] is 92.8% (inactive). Also, the aptamer binding inhibition in experiment [9] is 2% (inactive). For the same compound, the response is 3.04% (inactive) in experiment [10] and -3.58% (inactive) in experiment [12]. Also, the binding (% of control) in experiment [13] was 103% (inactive). For the same compound, the efflux inhibition (fraction of control) in experiment [14] was -0.1 (inactive). The differentiation response in [16] was -6.03% (inactive).
`CCC(C)NCCOc1ccc(C(C)(C)c2ccccc2)cc1` (stereo not drawn): the percent of DMSO control GFP in experiment [1] was 107% (inactive). In addition, the GFP response vs DMSO is 99.3% (inactive) in experiment [2] and 94% (inactive) in experiment [4]. The percent response of DMSO control in [3] was 104% (inactive). Further, the GFP response, % of DMSO in experiment [5] is 103% (inactive). This compound also showed a double positive events in experiment [6] of 61.9%. For the same compound, the vesicle binding response in experiment [6] was 181% (inactive). Besides, the inhibition in experiment [7] was -5.64% (inactive); in [11] it was -12.2% (inactive); in experiment [15], -5% (inactive). Besides, the superoxide response (% of plate) in [8] is 97.5% (inactive). Further, in [9], the aptamer binding inhibition is -5% (inactive). Further, the response in [10] is 17.1% (inactive); in [12], -2.14% (inactive). The binding (% of control) in experiment [13] is 106% (inactive). The efflux inhibition (fraction of control) in experiment [14] was -0.01 (inactive). Also, the differentiation response in experiment [16] is 9.04% (inactive).
As for `CCOc1ccc(CC2CCC(=O)NC2=O)cc1` (stereo not drawn), the percent of DMSO control GFP in [1] was 103% (inactive). For the same compound, the GFP response vs DMSO in [2] was 102% (inactive); in experiment [4], 110% (inactive). Further, the percent response of DMSO control in experiment [3] was 104% (inactive). Further, the GFP response, % of DMSO in experiment [5] was 115% (inactive). Also, the double positive events in experiment [6] stood at 64%. For the same compound, the vesicle binding response in [6] is 156% (inactive). In addition, the inhibition was -3.67% (inactive) in experiment [7], 12.5% (inactive) in experiment [11] and 9% (inactive) in experiment [15]. The superoxide response (% of plate) in experiment [8] was 105% (inactive). Besides, the aptamer binding inhibition in experiment [9] is 6% (inactive). For the same compound, the values for the response in [10] and in experiment [12] were -15.9% (inactive) and -1.14% (inactive), respectively. Further, the binding (% of control) in experiment [13] is 95.7% (inactive). Further, in [14], the efflux inhibition (fraction of control) was 0 (inactive). For the same compound, in [16], the differentiation response was 20.6% (inactive).
Turning to `O=C(CS(=O)(=O)Cc1ccccc1)NCc1ccc2c(c1)OCO2`, in [1], the percent of DMSO control GFP was 88% (inactive). In addition, the values for the GFP response vs DMSO in experiment [2] and in experiment [4] were 123% (inactive) and 81.4% (inactive), respectively. Further, the percent response of DMSO control in experiment [3] was 88.6% (inactive). In addition, the GFP response, % of DMSO in experiment [5] was 95.2% (inactive). The double positive events in [6] was 63.3%. In [6], the vesicle binding response is 123% (inactive). The values for the inhibition in experiment [7], in experiment [11] and in [15] were -3.24% (inactive), -1.72% (inactive) and -87% (inactive), respectively. The superoxide response (% of plate) in experiment [8] was 92% (inactive). Also, the aptamer binding inhibition in experiment [9] was 1% (inactive). The values for the response in [10] and in experiment [12] were -3.4% (inactive) and -0.1% (inactive), respectively. Also, the binding (% of control) in [13] was 104% (inactive). In addition, the efflux inhibition (fraction of control) in experiment [14] was -0.24 (inactive). Moreover, the differentiation response in [16] is 5.73% (inactive).
